Source: PubChem (National Center for Advancing Translational Sciences (NCATS))
The list is not random: actives were taken first. Their share in the collection is about 11%.
L3MBTL1 block: L3MBTL1 (human) inhibition; Q9Y468; AlphaScreen L3MBTL1–H3K9me1 peptide binding; Potency, µM (top dose mostly 57.1 µM), for the others: at the top dose activity, negative = inhibition, usual class: inhibitors; 230,000 tested, 0.66% active; further: on the % scale 0 is the no-effect control and ±100 the full control effect; nearly all actives have a fitted effect of over 60% in size
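AlphaScreen assay: L3MBTL1 (50 nM final) was preincubated 30 min at room temperature with biotinylated H3(1-15)K9me1 peptide (75 nM final), then 30 min with library compounds; streptavidin donor and nickel chelate acceptor beads (10 ug/mL final) added, 30 min dark.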
G9a inh: blocks human histone lysine methyltransferase G9a | Q96KQ7 | G9a H3K9 monomethylation, AlphaScreen, 2 h | Potency, µM (titrated, usually from 102 µM), for the others: at the top dose activity, negative = inhibition, hits mostly inhibitors | 350,000 tested, 8.8% active | AID 504332; further: on the % scale 0 is the no-effect control and ±100 the full control effect; nearly all actives have a fitted effect of over 75% in size
Target sequence (Q96KQ7 913-1193 limits assumed): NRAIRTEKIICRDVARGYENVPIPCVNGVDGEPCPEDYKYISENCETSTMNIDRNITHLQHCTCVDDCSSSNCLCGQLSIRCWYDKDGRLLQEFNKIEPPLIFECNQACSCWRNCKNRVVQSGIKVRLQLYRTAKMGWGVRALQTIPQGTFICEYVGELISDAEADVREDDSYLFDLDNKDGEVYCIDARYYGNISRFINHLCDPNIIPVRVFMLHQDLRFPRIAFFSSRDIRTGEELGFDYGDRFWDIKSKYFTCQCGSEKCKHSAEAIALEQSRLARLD
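AlphaScreen read-out: biotin-H3K9 peptide (500 nM) methylation by 20 nM enzyme with 20 uM SAM, 2 h at room temperature after 15 min compound preincubation; anti-monomethyl H3K9 antibody plus donor/acceptor beads, 10 min dark.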
BAZ2B inh: inhibitors of human BAZ2B bromodomain; Q9UIF8; AlphaScreen BAZ2B-H3K14Ac peptide displacement; Potency, µM (top dose mostly 114 µM), inactives show at the top dose activity change, negative = inhibition, hits mostly inhibitors; 360,000 tested, 4.4% active; further: on the % scale 0 is the no-effect control and ±100 the full control effect; nearly all actives have a fitted effect of over 60% in size
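Complex of BAZ2B and biotin-H3K14Ac (50 nM apiece) forms over 30 min at RT, then faces library compounds up to 110 uM for another 30 min; AlphaScreen beads added, 20 min dark incubation, luminescence read.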
JMJD2A Tudor inh: blocks the human JMJD2A Tudor domain. AlphaScreen JMJD2A-Tudor / H3K4me3 peptide binding. Potency, µM (highest dose often 114 µM), for inactives: at the highest dose activity change, negative = inhibition, usual class: inhibitors. 390,000 tested, 4.4% active. AID 504339; further: on the % scale 0 is the no-effect control and ±100 the full control effect; nearly all actives have a fitted effect of over 50% in size
HP1b chromo inh: blocks HP1-beta chromodomain binding to methylated histone tails; 390,000 tested, 0.56% active; AlphaScreen HP1-beta / biotin-H3K9me3 peptide binding; P83916; Potency, µM (highest dose often 114 µM), for the others: at the top dose activity change, negative = inhibition, most hits filed as inhibitors; further: nearly all actives have a fitted effect of over 70% in size
Target sequence (P83916 whole entry, looked up): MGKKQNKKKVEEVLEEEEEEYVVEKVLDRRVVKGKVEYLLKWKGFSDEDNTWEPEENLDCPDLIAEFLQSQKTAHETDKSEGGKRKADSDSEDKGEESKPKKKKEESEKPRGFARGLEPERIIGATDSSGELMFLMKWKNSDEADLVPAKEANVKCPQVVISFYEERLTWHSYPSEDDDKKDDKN
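HP1-beta protein (50 nM final) preincubated 30 min at room temperature with biotinylated H3(1-18)K9me3 peptide (50 nM) in PBS pH 7.4, 0.01% Tween-20, then compound added for 30 min. AlphaScreen streptavidin donor/nickel chelate acceptor beads (10 ug/mL final), 30 min dark, luminescence read.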
* = called active by the depositor; ? = inconclusive; . = no result given; [ ] = another dose, or the depositor's remark. The call rests on the fitted dose curve; in most records, active means well fitted inhibition curve with a large enough effect; inconclusive means small, poorly fitted or top-dose-only effect; inactive means no such curve, though single readings can be large or run the other way. Potency means the concentration at half of the fitted maximal effect.

SMILES	L3MBTL1 block	G9a inh	BAZ2B inh	JMJD2A Tudor inh	HP1b chromo inh
CCc1ccc(C2CC(=O)N(c3cccc(C(F)(F)F)c3)C3=C2C(=O)OC3)cc1 (configuration not stated)	.	3%[59 µM]	-17%	-13%	18%
O=C(CCc1nc2ccccc2c(=O)[nH]1)Nc1nc(-c2cccs2)cs1	-1%	45µM*	2%	-19%	-14%
C#CCOCCOCCOCCNc1nc(N2CCN(C(=O)Cn3cc(CCCN=C(N)N)nn3)CC2)nc(N2CCN(C(=O)[C@H](C(C)C)n3cc(CCO)nn3)CC2)n1	9%	50µM*	-12%	-15%	26%
Oc1c(Cl)cc(Cl)c2cccnc12	.	40µM*	.	28µM*	-5%
CC(=O)Nc1ccc(-c2nnc(SCC(=O)c3ccc4c(c3)Cc3ccccc3-4)n2C)cc1	-6%	22µM*	1%	35µM*	5%
Cc1ccc2c(c1)c1c(n2CC(O)CN2CCC(C)CC2)CCCC1 (configuration not stated)	?	?	?	40µM*	-25%[57 µM]
CNC(=O)C(=O)Nc1cc2c3c(c1)C(C)C(=O)N3CCC2 (configuration not stated)	.	1.4µM*	-23%	-2%	30%
COc1ccc2oc(=O)c(-c3csc(Nc4cccc(O)c4)n3)cc2c1	25%	3%[59 µM]	1%	8%	40%
O=C(c1ccnc(Cl)c1)N1CCCC(N2CCN(c3ccccc3F)CC2)C1 (configuration not stated)	.	-7%	-13%[57.1 µM]	-9%	29%
CCOc1ccc(C(=O)N[C@H](C(=O)Nc2ccccc2OC)C(C)C)cc1	.	18%	3%	-1%	24%
CCCn1c2ccccc2c2nnc(SCCN3CCOCC3)nc21	.	?	-20%	-24%	37%
CCN(c1ccccc1)c1nc(=O)c2cccnc2s1	3%	35µM*	-14%	-1%	21%
COc1cccc(NC(=O)C2CCC(CNS(=O)(=O)c3ccc4c(c3)CCCC(=O)N4)CC2)c1 (configuration not stated)	.	6%[59 µM]	2%	-1%	15%
CC1C(=O)N2CCCc3cc(NC(=O)C(=O)NCCc4ccc(F)cc4)cc1c32 (configuration not stated)	-3%	?	0%	-1%	8%
CCOC(=O)c1[nH]c(C)c(CCC(=O)Nc2ccccc2C(=O)OC)c1C	.	-3%[59 µM]	3%	-25%	9%[57 µM]
CC(CCc1ccccc1)N1CCN(Cc2ccccc2)CC1 (configuration not stated)	3%	11µM*	50µM*	2.2µM*	45µM*
Cc1ccc(S(=O)(=O)Nc2cc(C)c(O)c(Sc3n[nH]c(C)n3)c2)cc1	.	7.1µM*	-28%	11µM*	?
COC(=O)c1ccc(NC(=O)c2cc[n+]([O-])cc2)cc1	2%	-68%	-4%	-15%	70%
CN1CCN(c2nnc(-c3ccc(F)cc3)c3ccccc23)CC1	.	40µM*	-28%	?	-19%
COc1cccc(-c2sc3ccc(OC)cc3c2-c2ccc(O)cc2)c1	-7%	8%[0.501 µM]	0%	-28%	23%
CCc1ccc2c(c1)C(NC(C)=O)C(=O)N2CCN1CCOCC1 (configuration not stated)	.	28µM*	13µM*	10µM*	-18%[57 µM]
Oc1c(N=NC(=S)Nc2ccccc2F)c2ccccc2n1Cc1cccc(Cl)c1	.	?	11µM*	?	?
O=C(CSc1nnc(C2COc3ccccc3O2)o1)N1CCCC1 (configuration not stated)	.	8.9µM*	-7%	-23%	?
O=C(c1ccc(N2C(=O)C3C4c5ccccc5C(c5ccccc54)C3C2=O)cc1)N1CCOCC1 (configuration not stated)	-6%	28%[59 µM]	-4%	-18%	12%
Cc1cc2c(s1)c1cnn(Cc3ccc(C(C)C)cc3)c(=O)c1n2C	.	.	.	-3%	.
SMILES	L3MBTL1 block	G9a inh	BAZ2B inh	JMJD2A Tudor inh	HP1b chromo inh
CCC1(CC)NC(=O)N(CC(=O)Nc2sc3c(c2C(N)=O)CCC3)C1=O	.	-2%[12.7 µM]	50µM*	?	5%
COc1ccc(Nc2cc(C(=O)NCCCN3CCN(C)CC3)c3ccccc3n2)cc1OC	-4%	3.5µM*	-32%	-22%	-9%
CCCN1CNc2c(c(=O)[nH]c(=S)n2CCc2c(Cl)cccc2Cl)C1	.	.	.	-16%	20%
Cc1ccc(N=C/C(C(=O)C(F)(F)F)=C(\O)c2ccco2)cc1Cl	13%	45µM*	0%	?	29%
CC(C)(C)C(=O)N1CCc2cc(-c3csc(N)n3)ccc21	-3%	0%[0.501 µM]	50µM*	-29%	-13%
CCOc1ccc(NC(=S)N(CCc2c(C)[nH]c3ccc(C)cc23)Cc2ccncc2)cc1	-11%	40µM*	35µM*	25µM*	-20%
C#CCOc1ccc(C2C3=C(CC(C)(C)CC3=O)N(CC(=O)O)C3=C2C(=O)CC(C)(C)C3)cc1OC	19%	.	-1%	-4%	25%
Cn1c(CN2CCC(C(N)=O)CC2)c(C#N)c2ccccc21	-8%	-19%[59 µM]	2%	0%[57.1 µM]	-6%
O=c1cc(CN2CCN(Cc3ccc(F)cc3)C(CCO)C2)[nH]c2ccccc12 (configuration not stated)	3%	25µM*	-2%	-27%	21%
COc1ccc(NC(=O)C2CCCN(S(=O)(=O)c3ccc4c(c3)CCCC(=O)N4)C2)cc1OC (configuration not stated)	.	-1%[59 µM]	5%[57.1 µM]	-10%	26%
CCc1ccc(NS(=O)(=O)c2ccc3[nH]cc(C(=O)NCc4ccc(C)cc4)c(=O)c3c2)cc1	.	-7%[59 µM]	.	-20%	20%
C=CCN1C(C(=O)c2ccccc2)=C(OC(=O)COc2ccccc2)c2ccccc2S1(=O)=O	9%	?	?	20µM*	-1%
O=C(CCCCn1c(=O)c2ccccc2n(Cc2ccccc2Cl)c1=O)NCc1ccc2c(c1)OCO2	.	-5%[59 µM]	0%	-5%	26%
O=C(NCC(c1ccco1)S(=O)(=O)c1cccs1)c1ccc(Cl)cc1 (configuration not stated)	.	-26%[59 µM]	-8%	-15%	28%
COc1ccc(C(=O)NC(=S)N2CC(C)OC(C)C2)cc1OC (configuration not stated)	2%	.	?	-11%	41%
Cc1occc1C(=O)N1CCCC(N2CCN(c3ccccc3F)CC2)C1 (configuration not stated)	.	-12%[12.7 µM]	-7%	-4%	15%
O=C(O)c1ccccc1-c1ccccc1C(=O)NNc1ccccc1	7%	8.9µM*	-5%	-15%	60%
Cc1ccc(OCCn2cc(/C=C3\C(=O)NN(c4ccccc4)C3=O)c3ccccc32)cc1	-7%	-12%[59 µM]	?	?	-9%
Cc1ccc(-n2c(=O)c3c(cnn3C)n(CC(=O)Nc3c(C)cccc3C)c2=O)cc1	.	3%[59 µM]	1%	-1%	15%
CCOc1ccc(N)c(SSc2cc(OCC)ccc2N)c1	.	0.56µM*	32µM*	13µM*	18µM*
COc1ccc(C(=O)NC(C)c2ccncc2)cc1S(=O)(=O)N(C)Cc1ccccc1 (configuration not stated)	-6%	11%[2.33 µM]	3%	-19%	17%
COc1cccc(CNC(=O)c2cc3c(s2)-c2c(C)cccc2OC3)c1	.	28%[59 µM]	27%	51%	83%
CCc1ccccc1NC(=O)C1CCCN(S(=O)(=O)c2ccc3[nH]c(=O)ccc3c2)C1 (configuration not stated)	.	-33%[59 µM]	?	-21%	17%
CCN1C(=O)/C(=C/C=C2/CCCN2C)OC1=S	-12%	-33%	-26%	1%	31%
